From PubChem
Cycloheximide cs: counter-screen hit for Shiga toxin inhibitors, cycloheximide; cell reporter, cycloheximide protein synthesis inhibition counterscreen; max response, %; 300,000 compounds, 12% hits; in the data active = max response mostly above about 13%, no sharp cut-off; inactive = mostly below about 14%; note: read at 38.3 µM for the half of the compounds with a filed dose; 0% is about no effect
Pf growth 96h: P. falciparum growth inhibition at 96 hour, primary screen for plastid delayed-death inhibitors | Potency, µM (series often up to 28.7 µM), without a hit: at the highest dose activity change, negative = inhibition, most hits filed as inhibitors | AID 504834 | P. falciparum luciferase reporter growth, 96 h | 320,000 compounds, 6.9% hits; note: potency is the fitted concentration of half-maximal effect; % is set by controls: 0 for no effect and ±100 for the full control effect
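Erythrocytes infected with luciferase-expressing P. falciparum were dispensed at 2% hematocrit and 0.05% parasitemia (final), then incubated with compounds 96 hours at 37 C in 5% CO2. Luminescence after detection reagent addition reported growth.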
Pf growth 48h: P. falciparum growth inhibition at 48 hours (one generation); P. falciparum luciferase growth in erythrocytes, 48 h; Potency, µM (doses to about 28.7 µM), for inactives: at the top dose activity change, negative = inhibition, hits mostly inhibitors; 310,000 compounds, 5.9% hits; note: potency is the fitted concentration of half-maximal effect; % is set by controls: 0 for no effect and ±100 for the full control effect
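Cell-based growth assay: transgenic P. falciparum expressing firefly luciferase, cultured in red cells within RPMI 1640 containing 0.5% w/v Albumax, 24 mM bicarbonate and gentamycin. A drop in luciferase activity indicates inhibition.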
Shiga toxin inh: inhibitors of Shiga toxin in Vero cells. Vero cells, Shiga toxin protein synthesis inhibition reporter. inhibition, % at 38.7 µM. 290,000 compounds, 9.2% hits. AID 2315; in the data active = inhibition mostly above about 28%, no sharp cut-off; inactive = mostly below about 43%; note: 0% is about no effect
Marburg entry inh: blocks Marburg virus binding to or entry into cells; Marburg virus pseudotyped entry inhibition, cell reporter; Potency, µM (highest dose often 37.8 µM), without a hit: top-dose activity change, negative = inhibition, usual class: inhibitors; 300,000 compounds, 1.8% hits; calls by dose curve; tested in HEK293 cells; note: potency is the fitted concentration of half-maximal effect; % is set by controls: 0 for no effect and ±100 for the full control effect
Lassa entry inh: inhibitors of Lassa virus binding or cell entry. Lassa virus pseudotype entry inhibition, cell reporter. Potency, µM (series often up to 37.9 µM), inactives show at the top dose activity change, negative = inhibition, usual class: inhibitors. 300,000 compounds, 1.2% hits; calls by dose curve; tested in HEK293 cells; note: potency is the fitted concentration of half-maximal effect; % is set by controls: 0 for no effect and ±100 for the full control effect; nearly all actives have a fitted effect of over 50% in size
Starred values were filed as active, the others as inactive; ? = inconclusive; nt = no result shown; [ ] = another dose, or the depositor's remark. This is a sample that favours compounds with a hit; in the whole collection about 19% have one here. Unless noted, calls come from the whole dose curve; as a rule, active = well fitted inhibition curve with a large enough effect; inconclusive = small, poorly fitted or top-dose-only effect, or another doubt; inactive = no such curve, though single readings can be large or run the other way.

SMILES	Cycloheximide cs	Pf growth 96h	Pf growth 48h	Shiga toxin inh	Marburg entry inh	Lassa entry inh
COc1ccc(-c2cc(O)cc(O)c2)cc1	33*	nt	175%	50*	-9%	-29%
CS/C(=N\S(=O)(=O)c1ccc(N)cc1)NS(=O)(=O)c1cccs1	-2	101%	9%	9	-1%	10%
COC(=O)c1cccc(NC(=O)CSc2nncn2-c2ccccn2)c1	6	10%	10%	2	?	nt
Cc1ccc(C)n1Cc1ccc(C(=O)O)cc1	-1	nt	-12%	3	9.2µM*	-4%
CCN1CCCC1CNC(=O)c1ccccc1Cl (centres undefined)	-5	-15%	-12%	15	?	-2%
O=C(N/N=C/c1ccccc1F)c1cccc(NC(=O)c2ccccc2Cl)c1	26*	16%	-29%	56*	?	15%[46.1 µM]
CC1(C)O[C@H]2C[C@@H]3[C@H]4CCC5=CC(=O)C=C[C@]5(C)[C@@]4(F)[C@@H](O)C[C@]3(C)[C@]2(C(=O)CO)O1	-3	9.5µM*	?	7	nt	nt
CCc1cc(SC#N)cc(C)c1N	-4	3.3µM*	8.3µM*	-14	nt	nt
O=C(NCCSCc1ccco1)Nc1ccccc1	48*	9%	28%	57	7%	10%
Cc1ccc(SCCC(=O)Nc2nccs2)cc1	9	12%	4%	61	3%[46.1 µM]	1%[46.1 µM]
Cc1cc(Cl)ccc1OC(C)C(=O)NN1C(=O)c2ccccc2C1=O (centres undefined)	1	43%	12%	-11	1%[46.1 µM]	8%
Cc1ccc(C(=O)N2CCN(C3c4cccc5cccc(c45)C3NS(=O)(=O)c3ccccc3)CC2)cc1 (centres undefined)	2	?	2.1µM*	-15	11µM*	13µM*
Cc1ccc(NC(=O)C2Oc3ccccc3OC2C)cc1 (centres undefined)	15*	125%	3%	19	nt	nt
Cc1ccc(/C(N)=N/OC(=O)c2cccc(F)c2)cc1	38*	-17%	67%	115*	14%	?
COc1ccc(CN2CCCC(CO)(Cc3ccc(F)cc3)C2)cc1C (centres undefined)	6	?	15µM*	-16	nt	nt
Cc1c(NC(=O)Oc2ccccc2)sc(=S)n1C	-6	-27%	nt	-26	9%	-3%
CCO[C@@H]1OC(C(=O)NCc2ccccc2)=C[C@H](c2ccc(C(F)(F)F)cc2)[C@H]1CCCO	-1	8.3µM*	4.7µM*	-5	nt	nt
CCN(c1ccc(NS(=O)(=O)c2cc(Cl)ccc2Cl)cc1)C(C)C	-4	16%	-5%	-5	?	?
COc1ccc(/C(C#N)=C/c2cccnc2)cc1	45*	68%	77%	71*	nt	nt
COc1ccccc1-n1cnc2cc(NCc3ccccn3)ccc21	38*	-22%	?	113*	2%	-24%
COc1ccc(S(=O)(=O)N2CCCCC2)cc1NC(=O)c1ccc2ccccc2n1	14	-1%	0%	-7	?	5%
COc1cc(OC)cc(C(=O)NC(C(=O)OCn2nnc3ccccc3c2=O)C(C)C)c1 (centres undefined)	nt	?	1%	nt	nt	nt
N=c1oc2ccc([N+](=O)[O-])cc2cc1C(=O)NCc1ccccc1	-2	-6%	15%	-3	nt	nt
CNCCCC12CCC(c3ccccc31)c1ccccc12	-5	?	12µM*	-12	4.6µM*	16µM*
Cc1cc(C(=O)CSc2nnnn2-c2ccccc2)c(C)n1CCc1ccccc1	-2	255%	nt	-11	?	6%
SMILES	Cycloheximide cs	Pf growth 96h	Pf growth 48h	Shiga toxin inh	Marburg entry inh	Lassa entry inh
C[C@H]1CCC[C@@H](O)CCC/C=C/c2cc(O)cc(O)c2C(=O)O1	-3	1%	81%	-11	?	-50%[14.3 µM]
Nc1ccc(-n2nncc2-c2ccc(Cl)cc2)cc1	-1	nt	?	-3	22%	-4%
Cc1ccc(NC(=O)N2CCN(C(=O)C3CCCO3)CC2)cc1 (centres undefined)	-1	19%	2%	4	nt	nt
COc1ccc(C2CC(=O)c3cnc(N4CCN(Cc5ccccc5)CC4)nc3C2)cc1 (centres undefined)	9	12%	12µM*	9	?	?
Cc1ccc2nc(SCC(=O)N/N=C/c3ccco3)cc(C)c2c1	1	-18%	2%	8	?	nt
O=C(NCC1CCCO1)c1cc2ccccc2cc1O (centres undefined)	nt	?	?	nt	-7%	?
N=c1n(CCN2CCCCC2)c2ccccc2n1CC(=O)c1cccc([N+](=O)[O-])c1	1	?	1.9µM*	-17	nt	nt
COc1ccc(C(=O)OCCN2CCN(C3=NS(=O)(=O)c4ccccc43)CC2)cc1OC	4	8.3µM*	-17%	-3	-7%[46.1 µM]	nt
CCN(CCn1cccn1)C(=O)CCc1nnc(Cc2c[nH]c3ccccc23)o1	-1	-13%	5%	20	nt	nt
CCOC(=O)CNC(=O)CN1C(=O)CC(c2ccccc2)S(=O)(=O)c2ccccc21 (centres undefined)	3	?	47%	20	2%[46.1 µM]	5%
CCCC(c1nnnn1CCc1ccccc1)N1CCC(C(N)=O)CC1 (centres undefined)	1	4.1µM*	-17%	-7	?	13%
Cc1ccc(C2=NCN(c3ccc(C(=O)O)cc3)C(=S)N2)cc1	39*	31%	74%	98	nt	nt
C/C(=N\NC(=O)C(O)c1ccccc1)c1ccc(Br)s1 (centres undefined)	15	-3%	-12%	3	nt	nt
COc1ccccc1NC(=O)Cc1nnc(SCC(=O)Nc2ccccc2F)n1C	-3	?	34%	2	9%[46.1 µM]	5%
CCc1ccc(C2C(C(=O)Nc3ccccc3C)=C(C)Nc3nc(SCc4cccc(OC)c4)nn32)cc1 (centres undefined)	nt	nt	nt	nt	nt	14%[46.1 µM]
O=C(O)Cc1ccc2ocnc2c1	-1	31%	13%	9	-4%	10%
Cc1ccc(S(=O)(=O)N/N=c2\sc3ccccc3n2C)cc1	-7	-12%	7%	-11	-14%	0%
CC(C)(C)C(=O)Nc1nc(=S)ss1	-1	nt	16%	-29	1%	-5%
COc1ccc(CNC(=O)C2=C(C)C(=O)OC23CCC(C)CC3)cc1 (centres undefined)	-5	?	nt	-5	nt	nt
CC(C)CCN1NC2(CCCC(C)C2)NC1=S (centres undefined)	8	0%	?	25	-3%[14.2 µM]	4%
COc1cc2c(cc1NC(=O)CN(C)Cc1nc3ccccc3c(=O)[nH]1)oc1ccccc12	12	?	5.2µM*	24	23µM*	?
COc1cc(/C=N/Nc2nc3ccccc3s2)cc([N+](=O)[O-])c1O	19*	-1%	-1%	56*	nt	nt
O=C(C1CC(=O)N(C2CCCCCCC2)C1)N1CCC2(CC1)OCCO2 (centres undefined)	10	?	-5%	-5	-2%	-5%
O=C(NCCc1c[nH]c2ccccc12)c1ccccc1O	38*	nt	nt	29*	nt	nt
O=C(c1ccccc1)c1ccc2nc(-c3ccc(NC(=O)c4ccccc4F)cc3)[nH]c2c1	12	32%	?	34*	-25%	-3%
